SMILES strings stand for the structures. The campaign covered roughly 52,000 compounds. About 4,300 (8.3%) were called active. What follows is part of a selection rich in actives, with near analogues and random picks from the rest. A number with no mark means an inactive call. No stated cut-off is given here; in the data, active means survival mostly below about 52% (no sharp cut-off); inactive means mostly above about 56%.

The test relates to DeltatarO mutant. Put plainly: S. aureus survival, RN4220 and DeltatarO strains – OD600, teichoic acid synthesis inhibitors, primary screen (AID 463173). The settings on record: S. aureus RN4220 wild type/DeltatarO growth, OD600, 18 h, stronger effect = lower value, screened at 18.75 µg/mL (by protocol).
Take `CCCC(=O)N(c1ccc2oc(-c3ccccc3)c(C(=O)OCC)c2c1)S(=O)(=O)c1ccc(C)cc1`: the survival was 140%.

With `CN(C)CCCN(C(=O)c1ccc(Br)s1)c1nc2ccc(F)cc2s1`, the survival is -5% (active).

In the case of `CCOc1ccc(-c2cn3c(n2)sc2cc(C(=O)NCCc4ccc(OC)cc4OC)ccc23)cc1`, the survival was 40% (active).

On to `CC(=O)c1cccc(NC(=O)c2ccc3c(c2)CCN3S(=O)(=O)c2ccccc2)c1`, for which the survival is 44% (active).

On to `O=c1c2ccccc2n(Cc2ccccc2F)c(=O)n1-c1cccc(F)c1`, for which the survival was 68%.

Consider `COC(=O)c1c(N)n(-c2ccc(OC)c(Cl)c2)c2nc3ccccc3nc12`, for which the survival is 93%.

As for `CCOC(=O)Cc1ccc(NC(=O)N2CC(C)Oc3ccc(Cl)cc32)cc1` (stereo not drawn), the survival was 55%.

Regarding `COc1ccc(CCNC(=O)c2ccc3c(c2)sc2nc(-c4ccccc4)cn23)cc1OC`, the survival is 47% (active).

Turning to `O=C(NCC(c1cccnc1)N1CCc2ccccc2C1)C(=O)Nc1ccccc1F` (stereo not drawn), the survival is 75%.

In the case of `COCc1cc(C)nc2sc3c(c12)NC(c1ccc(O)cc1)N(c1ccc(OC)cc1)C3=O` (stereo not drawn), the survival was 76%.

With `COc1ccc(OCCn2cnc3ccccc32)cc1`, the survival is 85%.

For the molecule `N#C/C(=C/c1ccc(-c2cc(C(=O)O)ccc2Cl)o1)C(=O)NCCc1c[nH]c2ccccc12`, the survival was 12% (active).

Regarding `CCC1SC(NC(=O)COc2ccc(OC)cc2)=NC1=O` (stereo not drawn), the survival is 104%.

As to `Cc1ccc(Cl)cc1NC(=O)NCc1cccn1Cc1ccc(F)cc1`, the survival is 104%.

Turning to `Cc1ccc(C)c(N2CCN(C(=O)c3cccc(-n4c(C)nc5cccnc54)c3)CC2)c1`, the survival is 78%.

On to `CSc1ncc(C(=O)Nc2ccccc2C(F)(F)F)c(-c2ccccc2)n1`, for which the survival is 117%.

For `Cc1ccc(S(=O)(=O)Nc2nc3n(n2)C(c2ccc(F)cc2)C=C(c2ccccc2)N3)cc1` (stereo not drawn), the survival is 29% (active).

For the molecule `CCOC(=O)c1ccc(NC(=O)CCc2c(C)nc3c(-c4ccc(F)cc4)c(C)nn3c2C)cc1`, the survival was 61%.

On to `CCc1ccc(C(=O)c2cn(CC(=O)Nc3ccc(Cl)cc3)c3cc4c(cc3c2=O)OCO4)cc1`, for which the survival is 146%.

For `CCCOc1ccc(CNC(=O)Cn2ncn3c(cc4sc(CC)cc43)c2=O)cc1`, the survival was 94%.

Take `Cc1ccccc1COC(=O)c1ccc(-c2nnn(Cc3ccccc3F)n2)cc1`: the survival was 54%.

Regarding `Cc1ccccc1C1CC(=O)Nc2ccc3ccccc3c21` (stereo not drawn), the survival was 93%.

For `O=C(c1ccc2c(c1)OCCO2)C1CCCCC1`, the survival is 83%.

As to `CCn1cnc2sc3c(c2c1=O)CCCC3`, the survival is 101%.

`COc1ccc(CNC(=O)CCc2nnc3n(C)c(=O)c4sccc4n23)cc1`: the survival was 180%.

In the case of `COc1cc2nc(NCCc3ccc(Cl)cc3)n3nc(-c4ccccc4)nc3c2cc1OC`, the survival was 51%.

Turning to `CCOC(=O)c1c(C)oc2ncnc(Nc3cccc(C(F)(F)F)c3)c12`, the survival was 105%.

For `Cc1ccc(OCC(=O)OCc2cc(=O)n3nc(-c4cccs4)sc3n2)cc1C`, the survival was 102%.

For the molecule `CCCN1CCN(CCCNC(=O)c2ccc3c(c2)sc2nc(-c4ccc(OCC)cc4)cn23)CC1`, the survival was 28% (active).

With `CCc1ccc(NC(=O)CSc2nnc(-c3nonc3NC(C)=O)n2-c2ccccc2)cc1`, the survival is 43% (active).

With `CC(C)(C)c1ccc(C(=O)N2CCC(C(=O)O)CC2)cc1`, the survival was 68%.

On to `CCOc1ccc(Nc2c(S(=O)(=O)c3ccccc3)cnc3ccc(CC)cc23)cc1`, for which the survival is 34% (active).

As for `O=c1c2cc3c(cc2nc2sc(Nc4cccc([N+](=O)[O-])c4)nn12)OCO3`, the survival was 123%.

In the case of `COc1ccc(CNS(=O)(=O)c2cc(Br)cc3c2N(C(C)=O)C(C)C3)cc1` (stereo not drawn), the survival was 131%.

With `O=C(Cn1nnc2sc(-c3ccccc3)cc2c1=O)Nc1cccc(C(F)(F)F)c1`, the survival is 40%.

Regarding `CCCCNC(=O)c1cnn2c(C)c(Cc3c(C)cc(C)cc3C)c(C)nc12`, the survival was 102%.

Take `CCN(CC)C(=O)N1c2ccccc2Sc2ccccc21`: the survival is 99%.

In the case of `CC1CCN(S(=O)(=O)c2cc(C(=O)NCc3ccc(N(C)C)cc3)n(C)c2)CC1`, the survival was 93%.

For the molecule `Cc1ccc(C)c(NC(=O)c2ccc(=O)n(Cc3ccc(F)cc3)c2)c1`, the survival is 94%.

For the molecule `Cc1ccc(C(=O)N2CC(=O)NC(=O)C2)cc1`, the survival is 83%.

Turning to `COc1ccc(Nc2ncnc3c2nc2n3CCCC2)cc1Cl`, the survival is 80%.

In the case of `CC(C(=O)NCCSCc1cccc(Cl)c1)N(c1ccccc1)S(C)(=O)=O` (stereo not drawn), the survival is 61%.

In the case of `CCCc1nn2c(=O)cc(COC(=O)c3ccc(NC(=O)c4cccs4)cc3)nc2s1`, the survival was 69%.

`Cc1ccc(OCC(=O)Nc2ccc(-c3nc4ccc(C)cc4o3)cc2)cc1`: the survival is 66%.

In the case of `O=C(Nc1ccc(Cl)cc1)c1ccc2oc(=O)n(Cc3ccccc3)c2c1`, the survival was 67%.

In the case of `CC1=C(C(=O)Nc2ccccc2Cl)C(c2cccs2)n2ncnc2N1` (stereo not drawn), the survival was 101%.

For `CCOc1ccccc1NC(=O)c1c2c(nc3ccccc13)C(=O)N(C1CCCCC1)C2`, the survival was 55%.

With `CC(C)NC(=O)Cn1nnc(-c2ccc(Cl)cc2)n1`, the survival was 82%.

`COc1ccc(CCn2c(=O)c3cccnc3n(CC(=O)Nc3c(C)cccc3C)c2=O)cc1OC`: the survival was 90%.

As to `Cc1ccc(C)c(N2CCN(CCCNC(=O)c3cnn(-c4ccccc4Cl)c3C3CCN(C(=O)OC(C)(C)C)CC3)CC2)c1`, the survival is 74%.

On to `COC(=O)c1cnn(-c2ccc(C(=O)Nc3ccc(C(C)=O)cc3)cc2)c1N`, for which the survival was 63%.

For the molecule `COc1ccccc1N1CCN(C(=O)Cn2c(=O)n3nc(-c4cccc(F)c4)nc3c3ccccc32)CC1`, the survival is 71%.

As to `COc1ccc(NC(=O)COCc2cc(-c3ccco3)on2)cc1Cl`, the survival was 112%.

Turning to `COc1ccc(NC(=O)CSc2nc3c(oc4ccccc43)c(=O)n2-c2ccccc2)cc1OC`, the survival is 63%.

As to `COc1cccc(CNC(=O)Cn2c(=O)n3nc(-c4cccc(F)c4)nc3c3ccccc32)c1`, the survival is 77%.

Turning to `CCC(=O)c1cc2c(cc1NC(=O)c1cccc(Cl)c1)OCCO2`, the survival is 105%.

With `COc1ccc(Nc2cc(C)c3ccccc3n2)cc1`, the survival is 96%.

On to `O=C(NCc1ccccc1)c1cnc2sc(N3CCCC3)nn2c1=O`, for which the survival is 77%.

In the case of `Cc1ccc(CCNC(=O)c2ccc3c(c2)nc2n3CCOC2)cc1`, the survival was 86%.

Turning to `CCc1ccc(C2c3c(-c4ccccc4O)n[nH]c3C(=O)N2Cc2cccnc2)cc1` (stereo not drawn), the survival is 34% (active).

As to `O=C1CCN(Cc2ccccc2)C(=S)N1`, the survival is 49% (active).

For `CCS(=O)(=O)N1CCc2cc(C(=O)NCCc3ccc(OC)c(OC)c3)ccc21`, the survival is 69%.

For the molecule `Cc1ccccc1CNC(=O)CN1C(=O)CSc2ccc(S(=O)(=O)N(C)C)cc21`, the survival is 78%.

As for `COc1ccc(NCc2cccn2-c2nnc(N3CCCCCC3)s2)cc1`, the survival is 71%.

Consider `Cc1oc2c(c(C)cc3oc(=O)c(CC(=O)NCc4ccc(F)cc4)c(C)c32)c1C`, for which the survival is 89%.

As to `COC(=O)c1cccc(CN2C(=O)SC(Nc3ccc(Br)cc3)C2=O)c1` (stereo not drawn), the survival was 23% (active).

`O=C(Cn1nnc(-c2ccc(Cl)cc2)n1)NCc1ccc(F)cc1`: the survival is 78%.

For `COc1ccc(Cn2ccnc2SCC(=O)NCc2ccco2)cc1`, the survival was 75%.

With `O=C(CSc1ncc2c(n1)-c1ccccc1N(Cc1ccccc1)S2(=O)=O)Nc1ccccc1`, the survival was -5% (active).

For `CCCCNC(=O)c1ccc2c(=O)n(-c3ccccc3)c(=O)[nH]c2c1`, the survival is 80%.

Consider `COc1ccccc1CNC(=O)CSc1nc(-c2ccc(OC)c(OC)c2)cc(C(F)(F)F)n1`, for which the survival was 55%.

For the molecule `Cc1cc(C(=O)NCc2ccccc2)c2c(C)nn(-c3cccc(F)c3)c2n1`, the survival is 55%.

In the case of `Cc1ccc(OCCSc2nc3ccccc3n2CC(=O)NC(C)C)cc1`, the survival was 52%.

With `Cn1cc(CN(C(=O)Nc2ccc(Cl)c(Cl)c2)C2CCCCC2)c2ccccc21`, the survival was 51%.

As to `CCOc1ccc(-c2nc(CSCC(=O)NCc3ccc(Cl)cc3)c(C)o2)cc1`, the survival is 95%.

`COc1ccccc1N1CCN(c2ncnc3c2cnn3-c2cccc(Cl)c2)CC1`: the survival was -2% (active).

Consider `CCC(C)NC(=O)c1ccc2nc(Cc3ccc(OC)cc3)oc2c1` (stereo not drawn), for which the survival is 76%.

In the case of `CCOC(=O)c1ccccc1NC(=O)c1c2c(nc3ccccc13)C(=O)N(C1CCCCC1)C2`, the survival is 75%.

Regarding `CC(C)COc1ccc(C(=O)N2CCC(c3nc4ccccc4s3)CC2)cc1`, the survival is 17% (active).

On to `CCOc1ccc(C(C(=O)NC2CCCC2)N(Cc2ccco2)C(=O)Cn2nnc3ccccc32)cc1OC` (stereo not drawn), for which the survival is 110%.

Consider `CCOC(=O)c1c(NC(=O)c2cc(-c3ccc(Br)cc3)on2)sc(C(C)=O)c1C`, for which the survival was 88%.

Consider `O=C(c1ccc(Cl)cc1)C1CCN(C(=O)N2CCOCC2)CC1`, for which the survival was 66%.

In the case of `CC1=C(C(=O)N2CCN(c3ccc(Cl)cc3)CC2)C2(CCC(C)CC2)OC1=O` (stereo not drawn), the survival was 121%.

Regarding `O=C(Cn1cc(SCc2ccccc2F)c2ccccc21)N1CCCCCC1`, the survival was 73%.

As for `COc1ccc(N=C2SC(C(=O)Nc3ccccc3)CC(=O)N2C)cc1` (stereo not drawn), the survival was 91%.

With `CN(C(=O)c1cc2c(=O)oc3ccccc3c2s1)c1ccc(F)cc1`, the survival was 60%.

With `Cc1cccc(OC(=O)c2cc(-c3ccc4c(c3)OCCO4)on2)c1C`, the survival was -1% (active).

For the molecule `CC(C)Oc1ccc(C(=O)NCc2cccnc2)cc1`, the survival was 70%.

The values above are taken from PubChem BioAssay AID463173 (ICCB-Longwood Screening Facility, Harvard Medical School, 2010).
